hiPSC survival = enhancers of human iPSC single-cell survival; hiPSC single-cell survival, ATPlite luminescence; 100% = ROCK inhibitor wells, 0% = DMSO; AID 602274; hit rate 0.044% among 360,000; survival enhancement, % at 20 µM; in the data active = survival enhancement above about 18%;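 note: cells exposed to compounds for 16 hours before the ATP read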
LANA-H2A inh = blocks KSHV LANA binding to histone H2A/H2B; hit rate 0.6% among 320,000; inhibition, % (no concentration beside the values); cell-free LANA-H2A/H2B peptide, fluorescence polarization; Q9QR71; AID 2629; in the data active = inhibition mostly above about 10%, no sharp cut-off; inactive = mostly below about 6.7%
DAGLB inhibitor = diacylglycerol lipase beta (human) inhibition; Q8NCG7; HEK293T DAGLB membrane lysate, EnzChek fluorogenic substrate; inhibition, % at 5.17 µM; hit rate 0.059% among 340,000; AID 504411; in the data active = inhibition above about 34%
Target sequence (Q8NCG7 whole entry, looked up): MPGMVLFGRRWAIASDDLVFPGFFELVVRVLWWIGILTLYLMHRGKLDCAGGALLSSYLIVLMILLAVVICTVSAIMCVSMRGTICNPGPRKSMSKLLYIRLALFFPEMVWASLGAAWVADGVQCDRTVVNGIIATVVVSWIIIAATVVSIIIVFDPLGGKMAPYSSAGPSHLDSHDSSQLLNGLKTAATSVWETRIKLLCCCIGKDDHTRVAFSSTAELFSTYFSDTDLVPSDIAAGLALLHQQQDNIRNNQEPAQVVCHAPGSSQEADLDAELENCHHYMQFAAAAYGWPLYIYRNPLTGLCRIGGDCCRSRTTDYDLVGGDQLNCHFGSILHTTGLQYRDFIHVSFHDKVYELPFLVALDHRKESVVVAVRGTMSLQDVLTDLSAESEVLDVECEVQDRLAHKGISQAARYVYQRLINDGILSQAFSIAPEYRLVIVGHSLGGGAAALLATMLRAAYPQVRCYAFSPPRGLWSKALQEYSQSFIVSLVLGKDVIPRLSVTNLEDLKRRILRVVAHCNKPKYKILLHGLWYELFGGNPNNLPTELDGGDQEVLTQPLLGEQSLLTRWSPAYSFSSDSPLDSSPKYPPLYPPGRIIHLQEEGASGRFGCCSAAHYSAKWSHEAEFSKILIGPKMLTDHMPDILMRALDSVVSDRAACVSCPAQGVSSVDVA
HDAC3 inhib = inhibitors of human histone deacetylase 3 | O15379 | recombinant HDAC3, fluorogenic peptide/trypsin coupled, fluorescence | inhibition, % at 8.3 µM | hit rate 0.15% among 320,000; in the data active = inhibition above about 26%, passing the limit was not always enough; inconclusive = no clear call, values can overlap the other calls
Numbers stand for hits; i = inactive; ? = inconclusive; nt = not tested or not shown; + = active, no number; ! = a repeat was not active. The list is not random: actives were taken first. Their share in the collection is about 0.79%.

SMILES	hiPSC survival	LANA-H2A inh	DAGLB inhibitor	HDAC3 inhib
Cc1nnc(SCC2=C(C(=O)O)N3C(=O)[C@@H](NC(=O)Cn4cnnn4)[C@H]3SC2)s1	i	76.7!	i	i
CC(=O)Nc1ccc(OCC(=O)c2cc(C)ccc2C)cc1	i	19	i	i
O=C(Cc1ccc2ccccc2c1)Nc1ccccc1Br	i	39	i	i
Cc1cc(O)c(C(C)C)cc1C1(c2cc(C(C)C)c(O)cc2C)OC(=O)c2ccccc21	i	15	i	i
O=C(N/N=C/c1cccc([N+](=O)[O-])c1)C(=O)N1CCCCCC1	i	i	i	i
COC(=O)c1ccc(OC(=O)c2cccnc2SC)cc1	i	i	i	i
CN(C(=O)COC(=O)c1nc(Cl)c(Cl)c(Cl)c1Cl)C1CCS(=O)(=O)C1 (stereo unspecified)	42	nt	i	nt
CC(C)(CNc1ccc([N+](=O)[O-])cc1C#N)N1CCOCC1	i	i	i	i
O=S(Cc1ccc(Cl)cc1)CC(O)COCc1ccc(Cl)cc1 (stereo unspecified)	i	19	i	i
Oc1cccc(/C=N/N2CCN(C3c4ccccc4-c4ccccc43)CC2)c1	i	i	i	i
CCC(=O)n1nc(-c2cccnc2)nc1NCc1ccc(F)cc1	i	i	i	29
CC(C)[C@H](NC(=O)NCCC1=CCCCC1)C(=O)O	i	i	i	i
Cc1cc(-c2csc(N)n2)c(C)n1CCc1ccccc1	i	i	i	i
CCc1ccc(C(=O)NNC(=O)CCC2CCCCC2)cc1	i	i	i	i
COC(=O)[C@]1(Cc2ccccc2)N[C@H](CN(C)C(=O)Nc2ccc(OC)cc2)[C@@H]2C(=O)N(C)C(=O)[C@@H]21	i	nt	i	nt
Cc1ccc(C(=O)Oc2oc(-c3ccco3)nc2C=Nc2ccc(Cl)cc2)cc1	i	i	i	?
C=CCC[C@H](Cc1ccc(F)cc1)C(=O)OC[C@@H]1CCCN1C(=O)[C@@H](CC=C)CC(=O)NCCO	i	i	i	i
CC(C)(C)c1[nH]nc2c1C(c1ccc(OC(=O)c3ccco3)cc1)C(C#N)=C(N)O2 (stereo unspecified)	i	i	i	54
O=C(CSc1cccc[n+]1[O-])Nc1ccccc1Oc1ccccc1	i	+	i	i
COc1ccc(-c2cc(C(F)(F)F)nc(SCCC(=O)NCc3ccccc3)n2)cc1	i	32	i	?
CCN(C(=O)COC(=O)c1cc(Cl)ccc1OC)c1c(N)n(Cc2ccccc2)c(=O)[nH]c1=O	i	39	i	i
COc1ccc(S(=O)(=O)N(C)[C@H]2C[C@H]3c4cc(Oc5ccccc5C)ccc4CCN3C(=O)[C@H]2[C@H](C)O)cc1	i	nt	i	nt
COc1ccccc1-c1nnc(SCC(=O)Nc2cccnc2Cl)n1C	i	i	i	i
OC(CNCCC1C=Nc2ccccc21)Cn1c2ccc(Cl)cc2c2cc(Cl)ccc21 (stereo unspecified)	i	i	i	46
COc1cc(/C=N/N2CCN(C3c4ccccc4-c4ccccc43)CC2)ccc1O	i	26	i	i
SMILES	hiPSC survival	LANA-H2A inh	DAGLB inhibitor	HDAC3 inhib
COC(=O)CCCC(=O)NC1CCCc2c1cnn2-c1ccc(F)cc1F (stereo unspecified)	i	i	i	i
COc1ccccc1N1C(=O)[C@@H]2C(C(=O)CN3C(=O)c4ccccc4C3=O)=NN[C@@H]2C1=O	i	32	nt	i
C=CC[C@H](CC(=O)N(CCO)Cc1ccccc1)C(=O)N[C@H](COC(=O)[C@@H](CC=C)CC(=O)OC(C)(C)C)Cc1ccccc1	i	i	i	30
O=C(O)C1(c2ccccc2)CCN(S(=O)(=O)c2ccccc2)CC1	i	1.5	i	i
COC(=O)c1cc2n(n1)CCN(Cc1ccc(C)cc1)C2=O	i	i	i	i
CC(NC(=O)c1cccc(S(=O)(=O)N2CCc3ccccc32)c1)c1ccco1 (stereo unspecified)	i	135	i	i
CCN(CC)C(=O)C1=C(C)N(CCC2=CCCCC2)C(=O)C(CC(=O)NCc2ccco2)C1 (stereo unspecified)	i	nt	i	nt
Cc1nnc2n(c1=O)N=C(c1ccc(Cl)cc1)CS2	i	i	i	59
Cc1nn2c(c1-c1ccc(Cl)cc1)N=C(c1ccco1)CC2c1ccccc1 (stereo unspecified)	i	i	i	i
CC(=O)c1c(C)[nH]c(C(=O)Nc2cccc(C)n2)c1C	i	9.4	i	i
CCOC(=O)CSc1nc2cc(S(=O)(=O)Nc3ccccc3OC)ccc2o1	i	i	i	i
Cc1cc(-c2csc(N)n2)c(C)n1CCC(C)C	i	14	i	i
CCOC(=O)c1cnc2ccccc2c1NCc1ccco1	i	i	i	i
CCS(=O)(=O)C1=NN2C(=N)/C(=C\c3ccc(OC(=O)c4ccco4)cc3)C(=O)N=C2S1	i	i	i	i
COc1cccc(C(C(=O)NC2CCCCC2)N(C(=O)c2csnn2)C2CC2)c1 (stereo unspecified)	i	13	i	i
CCC(C)N1CCC(Oc2ccc(C(=O)NCc3ccccn3)cc2)CC1 (stereo unspecified)	i	175.4	i	i
COC(=O)Cn1c(C)nc(=O)c(-c2ccccc2)c1C	i	14.7	i	i
O=C(CCn1cccn1)Nc1ccc2c(c1)OCO2	i	15	i	i
COc1ccccc1C(=O)CC(=O)c1ccccc1	i	16.8	i	i
Cc1cc(=O)oc2cc(OCC(=O)NCCN3CCOCC3)ccc12	i	i	i	i
Cc1cc(F)ccc1NC(=O)Cn1c(C)csc1=O	i	i	i	i
C=CCOc1ccc(/C=C/C(=O)OCC(=O)N2CCC(c3ccccc3)=N2)cc1	i	i	i	i
CCN(CC)S(=O)(=O)c1cc(NC(=O)C2=COCCO2)ccc1Cl	i	i	i	i
CNc1nc(-c2ccccc2)[n+](-c2ccc(C)cc2)s1	i	i	i	42
Cc1ccccc1OCC(=O)N/N=C/c1ccccn1	i	26.7	i	i
SMILES	hiPSC survival	LANA-H2A inh	DAGLB inhibitor	HDAC3 inhib
CCOC(=O)c1ccc(NC(=O)CN2C(=O)C(CC)SC(CC)C2=O)cc1 (stereo unspecified)	i	37.9	i	i
O=C(COc1ccccc1)NCC(=O)N/N=C/c1cccs1	i	55	i	i
COc1ccc(C(CNC(=O)c2cccc(S(=O)(=O)N3CCOCC3)c2)N2CCCC2)cc1 (stereo unspecified)	i	10.9	i	i
O=C(COC(=O)c1cc[n+]([O-])cc1)Nc1cc([N+](=O)[O-])ccc1Cl	i	i	i	i
CCOc1ccccc1N1CCN(C(=O)c2cc[n+]([O-])cc2)CC1	i	i	i	i
COCCN(CCOC)S(=O)(=O)c1ccc(C(=O)Nc2nnc(C3CC3)o2)cc1	i	+	i	i
CN1C2CCC1CC(OC(=O)C(CO)c1ccccc1)C2 (stereo unspecified)	i	i	i	i

Compound activity as filed in PubChem.
